The values below come from PubChem BioAssay AID1159580 (chemical genetic matrix, 2015).

Out of some 5,500 compounds screened, about 2,000 (36%) were called active. Another 18% or so got no clear call; they are omitted. Some of the results follow. A number with no mark means an inactive call. Rule as the data show it: active = normalized growth mostly below about 0.91 (no sharp cut-off); inconclusive = no clear call, values can overlap the other calls; inactive = mostly above about 0.92.

The assay can be described thus: chemical genetic growth profiling, strain panel (AID 1159580).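 Also: tested at 20 µM; growth read once vehicle control cultures reached saturation at 30 °C; 1 = growth at the plate median or of vehicle wells.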 Particulars: growth OD.
The mark [1] stands for this setting: S. cerevisiae deletion strains, locus YGR078C, strain PAC10, stronger effect = lower value.
The mark [2] stands for this setting: S. cerevisiae deletion strains, locus YNL153C, strain GIM3, stronger effect = lower value.
Where [3] appears, read: S. cerevisiae deletion strains, locus YNL322C, strain KRE1, stronger effect = lower value.
[4] abbreviates: S. cerevisiae deletion strains, locus YAL013W, strain DEP1, stronger effect = lower value.
Setting [5] is: S. cerevisiae deletion strains, locus YBR229C, strain ROT2, stronger effect = lower value.
Where [6] appears, read: S. cerevisiae deletion strains, locus YDL101C, strain DUN1, stronger effect = lower value.
[7] abbreviates: S. cerevisiae deletion strains, locus YDL134C, strain PPH21, stronger effect = lower value.
[8] abbreviates: S. cerevisiae deletion strains, locus YDR150W, strain NUM1, stronger effect = lower value.
[9] abbreviates: S. cerevisiae deletion strains, locus YEL061C, strain CIN8, stronger effect = lower value.
The mark [10] stands for this setting: S. cerevisiae deletion strains, locus YHR030C, strain SLT2, stronger effect = lower value.
The mark [11] stands for this setting: S. cerevisiae deletion strains, locus YHR087W, strain rtc3, stronger effect = lower value.
Setting [12] is: S. cerevisiae deletion strains, locus YJR043C, strain POL32, stronger effect = lower value.
The mark [13] stands for this setting: S. cerevisiae deletion strains, locus YJR075W, strain HOC1, stronger effect = lower value.
Setting [14] is: S. cerevisiae deletion strains, locus YLR039C, strain RIC1, stronger effect = lower value.
Setting [15] is: S. cerevisiae deletion strains, locus YLR058C, strain SHM2 (second series), stronger effect = lower value.
The mark [16] stands for this setting: S. cerevisiae deletion strains, locus YLR085C, strain ARP6, stronger effect = lower value.
Where [17] appears, read: S. cerevisiae deletion strains, locus YLR262C, strain YPT6, stronger effect = lower value.
Setting [18] is: S. cerevisiae deletion strains, locus YML094W, strain GIM5, stronger effect = lower value.
[19] abbreviates: S. cerevisiae deletion strains, locus YMR219W, strain ESC1, stronger effect = lower value.
Setting [20] is: S. cerevisiae deletion strains, locus YMR263W, strain SAP30, stronger effect = lower value.
Setting [21] is: S. cerevisiae deletion strains, locus YMR307W, strain GAS1, stronger effect = lower value.
The mark [22] stands for this setting: S. cerevisiae deletion strains, locus YNL298W, strain CLA4 (second series), stronger effect = lower value.
[23] abbreviates: S. cerevisiae deletion strains, locus YNR030W, strain Alg12, stronger effect = lower value.
Where [24] appears, read: S. cerevisiae deletion strains, locus YOL006C, strain TOP1, stronger effect = lower value.
The mark [25] stands for this setting: S. cerevisiae deletion strains, locus YPL055C, strain LGE1, stronger effect = lower value.
Setting [26] is: S. cerevisiae deletion strains, locus YPL241C, strain CIN2, stronger effect = lower value.
[27] abbreviates: S. cerevisiae deletion strains, locus YPR135W, strain CTF4, stronger effect = lower value.

Consider `O=C(Cc1ccc(Cl)c(Cl)c1)OCCN1CCCC1`, for which the normalized growth is 1.02 (S. cerevisiae deletion strains, locus YAL040C, strain CLN3, stronger effect = lower value); 1.02 (S. cerevisiae deletion strains, locus YDR363W, strain ESC2, stronger effect = lower value); 0.997 (S. cerevisiae deletion strains, locus YER002W, strain NOP16, stronger effect = lower value); 0.994 under setting [1]; 0.999 under setting [2]; 1.02 (S. cerevisiae deletion strains, locus YNL175C, strain NOP13, stronger effect = lower value). In addition, the normalized growth runs as follows: (S. cerevisiae deletion strains, locus YNL197C, strain WHI3, stronger effect = lower value) 1; (S. cerevisiae deletion strains, locus YNL224C, strain SQS1, stronger effect = lower value) 1.01; under setting [3], 0.99; (S. cerevisiae deletion strains, locus YOR083W, strain WHI5 (second series), stronger effect = lower value) 1.03.

As to `O=C1CCCN1c1ccc(Cl)c(Cl)c1`, the normalized growth under setting [4] is 0.987; the normalized growth under setting [5] was 0.977; the normalized growth under setting [6] was 0.939; the normalized growth under setting [7] is 0.969; the normalized growth under setting [8] was 0.968; the normalized growth under setting [9] is 0.933. Further, the normalized growth is 0.976 under setting [1]; 0.8 under setting [10]; 0.989 under setting [11]; 0.97 under setting [12]; 0.983 under setting [13]; 0.916 under setting [14]. Further, the normalized growth is, setting by setting: under setting [15], 0.988; under setting [16], 0.894; under setting [17], 0.949; under setting [18], 0.853 (active); under setting [19], 0.988; under setting [20], 0.984. Further, the normalized growth was 0.9 under setting [21]; 0.94 (S. cerevisiae deletion strains, locus YNL128W, strain TEP1, stronger effect = lower value); 0.95 under setting [2]; 0.911 under setting [22]; 0.974 under setting [3]; 0.96 under setting [23]. For the same molecule, the normalized growth runs as follows: under setting [24], 0.748; under setting [25], 0.889; under setting [26], 0.847 (active); under setting [27], 0.913; (S. cerevisiae strains, strain wild type, stronger effect = lower value) 0.978.

As for `Cc1ccc(=O)n(Cc2ccc(Cl)c(Cl)c2)n1`, the normalized growth under setting [4] was 0.989; the normalized growth under setting [5] was 1.01; the normalized growth under setting [6] is 0.958; the normalized growth under setting [7] is 0.989; the normalized growth under setting [8] is 0.968; the normalized growth under setting [9] is 1. In addition, the normalized growth reads like this: under setting [1], 0.977; under setting [10], 0.892; under setting [11], 1.01; under setting [12], 0.966; under setting [13], 0.986; (S. cerevisiae deletion strains, locus YKL190W, strain CNB1, stronger effect = lower value) 0.988. The normalized growth is, setting by setting: under setting [14], 0.921; under setting [15], 0.986; under setting [16], 0.938; under setting [17], 0.913; under setting [18], 0.974; under setting [19], 0.992. The normalized growth by setting is: under setting [20], 0.99; under setting [21], 1.06; under setting [2], 0.949; under setting [22], 0.954; under setting [3], 0.988; under setting [23], 0.988. Besides, the normalized growth by setting is: under setting [24], 0.899; under setting [25], 1.03; under setting [26], 0.985; under setting [27], 0.918.
